High-throughput results: PubChem, National Center for Advancing Translational Sciences (NCATS)
In the library only some 0.41% were active in any assay of this set; here they are far more common.
GLA inh pH 4.5: blocks human alpha-galactosidase A at pH 4.5 | purified enzyme, 4-MU-alpha-Gal fluorescence, pH 4.5 | activity change, negative = inhibition, % at 105 µM | 230,000 tested, under 10 active;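 further: 0% = full activity with enzyme and -100% = basal without enzyme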
GAA inh: alpha-glucosidase (human) inhibition. actives 0.005% (n = 200,000). purified human GAA, 4-MU-alpha-glucoside fluorescence. Potency, µM (highest dose often 76.9 µM), without a hit: at the top dose activity change, negative = inhibition, usual class: inhibitors;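 further: potency means the concentration at half of the fitted maximal effect; plate controls were uninhibited enzyme wells for no effect and no-enzyme background for full effect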
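qHTS format, compound range up to 77 uM. Human lysosomal enzyme at 4 nM, 400 uM 4-MU glucoside substrate, pH 5.0, 20 min room temperature; fluorescence after alkaline stop gives activity normalized to controls.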
aGal spleen mod: inhibits or activates alpha-galactosidase in human spleen homogenate; P06280; human spleen homogenate, 4MU-alpha-Gal fluorescence, 40 min; Potency, µM (top dose mostly 80 µM), for inactives: at the top dose activity change, negative = inhibition, actives largely listed as inhibitors; actives 0.008% (n = 240,000);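 further: potency means the concentration at half of the fitted maximal effect; 0% = enzyme with vehicle and -100% = no enzyme basal signal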
Target sequence (P06280 32-429 limits assumed): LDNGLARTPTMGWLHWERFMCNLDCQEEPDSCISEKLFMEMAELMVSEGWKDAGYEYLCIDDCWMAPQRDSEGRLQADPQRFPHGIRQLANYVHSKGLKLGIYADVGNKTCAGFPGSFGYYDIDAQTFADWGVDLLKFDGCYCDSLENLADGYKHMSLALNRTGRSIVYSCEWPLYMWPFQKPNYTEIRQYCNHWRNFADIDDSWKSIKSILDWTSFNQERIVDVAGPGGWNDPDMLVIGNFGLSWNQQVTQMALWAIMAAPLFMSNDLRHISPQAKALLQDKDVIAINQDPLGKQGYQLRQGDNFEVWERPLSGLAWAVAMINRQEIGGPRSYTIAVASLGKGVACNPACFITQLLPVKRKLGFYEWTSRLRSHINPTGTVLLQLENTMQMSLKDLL
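qHTS titration in buffer at pH 5.0. Alpha-galactosidase activity in spleen homogenate was measured via 4-methylumbelliferone release from 1 mM fluorogenic substrate after 40 min at 37C and a pH 10 stop. AC50 came from Hill fits of control-normalized data.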
N370S GC: N370S glucocerebrosidase modulation, Gaucher chaperone candidate | actives 0.092% (n = 330,000) | Potency, µM (top dose mostly 59.4 µM), for the others: top-dose activity change, negative = inhibition, most hits filed as inhibitors | N370S GC spleen homogenate, 4MU-glucoside fluorescence | P04062;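 further: potency means the concentration at half of the fitted maximal effect; 0% = full enzyme activity and -100% = no enzyme basal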
aGlu spleen mod: inhibits or activates alpha-glucosidase in human spleen homogenate; P10253; human spleen homogenate, 4-MU-alpha-glucoside fluorescence; Potency, µM (highest dose often 79.9 µM), for the others: at the highest dose activity change, negative = inhibition, actives largely listed as inhibitors; actives 0.006% (n = 240,000); AID 2112;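 further: potency means the concentration at half of the fitted maximal effect; 0% = enzyme with vehicle and -100% = no enzyme basal signal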
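Compounds were titrated against alpha-glucosidase in spleen homogenate at pH 5.0, with 1 mM 4-methylumbelliferyl substrate for 40 min at 37 C. Reactions were quenched with pH 10 NaOH/glycine and fluorescence measured.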
GAA glycogen mod: alters human alpha-glucosidase cleavage of glycogen; P10253; actives 0.38% (n = 300,000); recombinant GAA, glycogen substrate, Amplex Red glucose oxidase fluorescence; Potency, µM (highest dose often 76.4 µM), for inactives: at the top dose activity change, negative = inhibition, usual class: inhibitors;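 further: potency means the concentration at half of the fitted maximal effect; 0% = full enzyme reaction and -100% = no-enzyme basal signal; the screen sought inhibitors and activators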
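Natural-substrate format: glycogen cleavage by 4 nM human enzyme, glucose read by Amplex Red coupling (Ex 573, Em 610 nm). Normalized to enzyme and no-enzyme controls.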
* marks the source's active call; other numbers are inactive results; u = inconclusive; x = not tested or not shown; [ ] = remark or other dose. The call rests on the fitted dose curve; in most records, active means well fitted curve in the direction sought with a large enough effect; inconclusive means small, poorly fitted or top-dose-only effect, or another doubt; inactive means no such curve, though single readings can be large; an effect the other way counts as inactive or inconclusive.

SMILES	GLA inh pH 4.5	GAA inh	aGal spleen mod	N370S GC	aGlu spleen mod	GAA glycogen mod
Oc1ccccc1Nc1nc(NCc2ccccc2)c2ccccc2n1	-9.5	-12.6%	3.1%	11.2µM*	-0.9%	7.08µM*
Oc1cccc(/C=N/Nc2cc(N3CCCC3)nc(N3CCCC3)n2)c1	-1.5	0.7%	-5.2%	-18.3%	-6.8%	-2.7%
COc1ccc(-c2cc(=O)c(C(=O)c3ccc(C)cc3)n[nH]2)cc1	11.3	11.3%	39.8µM*	27.3%	u	5.5%
CCCC[C@@H]1CCCO[C@@](C(=O)NCc2ccc(S(C)(=O)=O)cc2)(C(F)(F)F)C1	x	x	7.9%	2.4%	-13.0%	x
COc1ccc(-c2cnc(N)nc2-c2ccc(OCc3ccccc3)cc2O)cc1	-16.7	-4.6%	1.3%	-3.0%	-1.7%	-5.5%
COc1ccc(OC)c(C2=Nn3c(nnc3-c3ccccc3C)SC2)c1	x	x	1.1%	11.5%	1.0%	x
Cc1ccccc1-c1nccc(NCc2cccs2)n1	x	x	-4.8%	4.47µM*	3.7%	x
Cc1ccc(C)c(S(=O)(=O)c2cn(C)c3cc(N4CCCCC4C)c(F)cc3c2=O)c1 (configuration not stated)	x	x	x	x	x	-6.9%[76.3 µM]
COc1ccc2nc(NNC(=O)COc3ccccc3)sc2c1	7.2	-1.4%	4.4%	21.8%	1.7%	5.01µM*
COc1ccc(Cn2nnnc2C(C(C)C)N2CCN(c3ccccc3OC)CC2)cc1 (configuration not stated)	-14.4	-2.7%	-2.4%	-4.7%	-5.7%	-6.2%
Cc1nc(NS(=O)(=O)c2ccccc2)sc1NC(=O)OC(C)C	7.9	4.2%	-3.4%	1.4%	-6.6%	28µM*
Cc1nn(C(C)C(=O)NCc2cccc(F)c2)c(=O)c2c1sc1ccccc12 (configuration not stated)	x	x	x	x	x	8.5%[76.3 µM]
Cc1nc2c(c(=O)[nH]1)CSCC2	x	x	11.9%	0.9%	5.9%	x
CC(=O)NNc1nc2ccccc2s1	3.0	1.7%	-6.8%	3.9%	-7.4%	8.91µM*
CC(=O)c1ccc(NC(=O)COc2ccccc2-c2nc(C(C)C)no2)cc1	x	x	x	x	x	-9.8%[76.3 µM]
c1cc(CNc2ccc(N3CCOCC3)cc2)ccn1	3.3	-2.7%	-3.9%	12.1%	-0.2%	16.2%
CCOC(=O)c1[nH]c2ccc(OC)cc2c1NC(=S)N1CCN(C(=O)OCC)CC1	1.8[21.1 µM]	1.3%	-1.4%	4.0%	-4.4%	u
